Inconclusive results are not listed. A call without a number means that no potency is given here. Activity calls are given as the source filed them. Calls come from the whole dose curve; as a rule, active = well fitted curve in the direction sought with a large enough effect; inconclusive = small, poorly fitted or top-dose-only effect, or another doubt; inactive = no such curve, though single readings can be large or run the other way.

Sequence of Pyruvate kinase PKLR (Homo sapiens) (P30613 whole entry, looked up): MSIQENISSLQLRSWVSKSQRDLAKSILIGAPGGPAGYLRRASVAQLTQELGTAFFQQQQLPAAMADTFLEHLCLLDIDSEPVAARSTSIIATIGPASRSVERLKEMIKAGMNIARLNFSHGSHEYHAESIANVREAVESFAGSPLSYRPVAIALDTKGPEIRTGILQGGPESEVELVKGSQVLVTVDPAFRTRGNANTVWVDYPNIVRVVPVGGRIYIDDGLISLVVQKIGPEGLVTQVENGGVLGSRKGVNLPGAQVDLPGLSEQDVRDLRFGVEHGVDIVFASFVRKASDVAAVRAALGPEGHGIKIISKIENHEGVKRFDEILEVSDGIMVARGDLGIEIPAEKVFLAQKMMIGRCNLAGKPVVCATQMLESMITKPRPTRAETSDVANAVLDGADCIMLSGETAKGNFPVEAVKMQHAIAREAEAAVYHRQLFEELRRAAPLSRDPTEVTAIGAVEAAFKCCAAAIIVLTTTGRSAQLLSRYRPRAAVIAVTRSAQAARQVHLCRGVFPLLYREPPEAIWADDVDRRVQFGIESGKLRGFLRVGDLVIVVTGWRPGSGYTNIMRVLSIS

The assay concerns the target Pyruvate kinase PKLR (Homo sapiens) (UniProt P30613). The assay is described as follows: Confirmation Concentration-Response Assay for Activators of Human Reticulocyte Pyruvate Kinase. The conditions noted are these: purified hPK-R, Kinase-Glo ATP luminescence, 1 h; series mostly up to 57.5 µM. From the text:
Confirmatory assay NIH Chemical Genomics Center [NCGC] Wael M. Rabeh, Lyudmila Nedyalkova and Hee-Wan Park [Structural Genomics Consortium, 100 College St. Toronto, Ontario, Canada] NCGC Assay Overview: Human pyruvate kinase reticulocyte (hPK-R) enzyme was supplied as a highly purified (>95% pure) preparation from Structural Genomics Consortium in Toronto (Ontario, Canada) and assayed for its ability to generate ATP from ADP using phosphoenolpyruvate (PEP) as a substrate. ATP generation was detected in a coupled reaction by luciferase-mediated luminescence, an ATP-dependent process. Pyruvate kinase substrates, PEP and ADP, were present in the assay at Km and approximately 10-fold below Km respectively. The enzyme was assayed at an intermediate level of activity to screen for both inhibitors and activators.
NCGC Assay Protocol Summary for R-isoform Three uL of substrate mix (at r.t.) in assay buffer (50 mM Imidazole pH7.2, 50 mM KCl, 7 mM MgCl2, 0.01% Tween 20, 0.05% BSA) was dispensed into white solid bottom 1,536 well microtiter plates so that the final concentrations of substrates in the assay were 0.1 mM ADP and 0.5 mM PEP. 23 nL of compound were delivered by a pin tool and 1 uL of enzyme mix (final concentration of 0.1 nM) in assay buffer (4 degree Celsius) was added. Plates were incubated at room temperature for 1 hour. Two uL of detection mix (Kinase-Glo, Promega; at 4 degree Celsius protected from light) was added and luminescence read by a ViewLux (Perkin Elmer) at 1 second exposure/plate. Data were normalized to the uninhibited (row 31). Additionally, a no enzyme and 5-fold enzyme control was dispensed in row 32, split equally between the two conditions.
As to `Cn1c2cc(C=O)sc2c2cnn(Cc3ccccc3F)c(=O)c21`, the Potency result was “inactive”.

For `Cc1cc2c(s1)c1cnn(Cc3cccc(F)c3F)c(=O)c1n2C`, the Potency entry is “inactive”.

Turning to `O=S(=O)(c1ccc2c(c1)OCCCO2)N1CCN(S(=O)(=O)c2c(F)cccc2F)CC1`, the Potency result was “inactive”.

Take `Cc1cc2c(s1)c1cnn(Cc3ccc(S(C)(=O)=O)cc3)c(=O)c1n2C`: the Potency entry is “inactive”.

Regarding `Cn1c2ccsc2c2ncn(Cc3ccccc3F)c(=O)c21`, the Potency result was “inactive”.

As for `Cc1cc2c(s1)c1cnn(Cc3ccc(F)c(F)c3F)c(=O)c1n2C`, the Potency entry is “inactive”.

Consider `Cc1cc2c(s1)c1cnn(Cc3c(F)cccc3F)c(=O)c1n2C`, for which the Potency entry was “inactive”.

Take `Cn1c2cc(C#N)sc2c2cnn(Cc3ccccc3F)c(=O)c21`: the Potency result is “inactive”.

For `O=S(=O)(c1c(F)cccc1F)N1CCN(S(=O)(=O)c2c(F)cccc2F)CC1`, the Potency entry is “inactive”.

With `Cc1cc2c(s1)c1cnn(Cc3ccc(C(F)(F)F)cc3)c(=O)c1n2C`, the Potency result was “inactive”.

Regarding `COc1ccc(S(=O)(=O)N2CCN(S(=O)(=O)c3ccc4c(c3)OCCO4)CC2)cc1`, the Potency was 1410 nM (active).

For the compound `O=S(=O)(c1ccc(Cl)cc1)N1CCN(S(=O)(=O)c2ccc3c(c2)OCCO3)CC1`, the Potency entry is “inactive”.

Turning to `CC(C)c1cc2c(s1)c1cnn(Cc3ccccc3F)c(=O)c1n2C`, the Potency result was “inactive”.

`O=C(CN1C(=O)N/C(=C\c2cccn2-c2cccc(C(=O)O)c2)C1=O)Nc1ccccc1F`: the Potency entry is “inactive”.

As to `Cc1cc2c(s1)c1cnn(Cc3ccc(F)cc3F)c(=O)c1n2C`, the Potency result is “inactive”.

On to `O=S(=O)(NCCNS(=O)(=O)c1c(F)cccc1F)c1ccc2c(c1)OCCO2`, for which the Potency entry was “inactive”.

Turning to `O=S(=O)(c1cccc(C(F)(F)F)c1)N1CCN(S(=O)(=O)c2ccc3c(c2)OCCO3)CC1`, the Potency entry is “inactive”.

As to `Cc1cc2c(s1)c1cnn(Cc3ccccc3Cl)c(=O)c1n2C`, the Potency result is “inactive”.

In the case of `COC(=O)c1cc2c(s1)c1cnn(Cc3ccccc3F)c(=O)c1n2C`, the Potency result is “inactive”.

As for `O=S(=O)(NCCCCCNS(=O)(=O)c1c(F)cccc1F)c1ccc2c(c1)OCCO2`, the Potency result is “inactive”.

On to `COc1cc2c(s1)c1cnn(Cc3ccccc3F)c(=O)c1n2C`, for which the Potency entry was “inactive”.

Take `CCCCCn1ncc2c3sc(C)cc3n(C)c2c1=O`: the Potency entry was “inactive”.

Consider `O=C(c1c(F)cccc1F)N1CCN(S(=O)(=O)c2ccc3c(c2)OCCO3)CC1`, for which the Potency result was “inactive”.

`CC(=O)Nc1cc2c(s1)c1cnn(Cc3ccccc3F)c(=O)c1n2C`: the Potency entry was “inactive”.

In the case of `Cc1cc2c(s1)c1cnn(Cc3ccc(Cl)cc3)c(=O)c1n2C`, the Potency result is “inactive”.

Turning to `Cc1cc2c(s1)c1cnn(Cc3cccc(F)c3)c(=O)c1n2C`, the Potency entry was “inactive”.

Take `Cc1ccc(Cn2ncc3c4sc(C)cc4n(C)c3c2=O)c(C)c1`: the Potency entry is “inactive”.

As to `Cc1cc2c(s1)c1cnn(Cc3ccccc3F)c(=O)c1n2C`, the Potency result is “inactive”.

Turning to `COc1ccc(Cn2ncc3c4sc(C)cc4n(C)c3c2=O)cc1F`, the Potency entry is “inactive”.

With `Cn1c2ccsc2c2cnn(Cc3ccccc3F)c(=O)c21`, the Potency result is “inactive”.

Take `Cn1c2cc(CO)sc2c2cnn(Cc3ccccc3F)c(=O)c21`: the Potency result was “inactive”.

For `Cc1cc2c(s1)c1cnn(Cc3ccc(F)cc3)c(=O)c1n2C`, the Potency entry was “inactive”.

In the case of `Cn1c2cc(S(C)=O)sc2c2cnn(Cc3ccccc3F)c(=O)c21` (stereo not given), the Potency entry was “inactive”.

For the compound `Cc1cc2c(s1)c1cnn(Cc3ccccc3)c(=O)c1n2C`, the Potency result was “inactive”.

On to `O=C(c1ccc2c(c1)OCCO2)N1CCN(S(=O)(=O)c2c(F)cccc2F)CC1`, for which the Potency result is “inactive”.

For `Cc1cc2c(s1)c1cnn(Cc3ccc(-c4ccccc4)cc3)c(=O)c1n2C`, the Potency entry is “inactive”.

In the case of `CCn1c2cc(C)sc2c2cnn(Cc3ccccc3F)c(=O)c21`, the Potency result was “inactive”.

Consider `Cc1cc2c(s1)c1cnn(Cc3cccc(Cn4ncc5c6sc(C)cc6n(C)c5c4=O)c3F)c(=O)c1n2C`, for which the Potency result is “inactive”.

For the compound `Cc1cc2c(s1)c1cnn(Cc3c(F)cccc3Cl)c(=O)c1n2C`, the Potency result is “inactive”.

Take `O=S(=O)(c1ccc2c(c1)OCCO2)N1CCN(S(=O)(=O)c2cccc[n+]2[O-])CC1`: the Potency entry was “inactive”.
